Reference: PubChem BioAssay (NCI)
Compounds without any hit were thinned out: in the full panel of roughly 79,000, 15% have a hit. Active and inactive are the calls of the source. Rule as the data show it: active = growth inhibition above about 70%; inactive = the rest.

Assays:
[1] = NCI Yeast Anticancer Drug Screen. Data for the wt1 strain (AID 149);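 also: 0% = growth of vehicle-treated wt1 cultures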; conditions: S. cerevisiae wt1 strain (SPY 50644) growth inhibition, stronger effect = higher value
Procedure, shortened: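 Measured: growth of wt1 yeast under compound versus vehicle treatment, reported as inhibition.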

[2] = NCI Yeast Anticancer Drug Screen. Data for the rad50EPP+ strain (AID 151);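 also: 0% = growth of vehicle-treated control cultures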; conditions: S. cerevisiae rad50 mutant strain, stronger effect = higher value
Procedure, shortened: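 In this screen, rad50EPP+ yeast were exposed to compounds. Growth inhibition was scored against vehicle-treated controls.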

[3] = NCI Yeast Anticancer Drug Screen. Data for the rad50 strain (AID 155);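 also: 0% = growth of vehicle-only cultures of the same strain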; conditions: S. cerevisiae rad50 strain growth inhibition, stronger effect = higher value
Procedure, shortened: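 Growth of the mutant yeast was measured after compound exposure and referenced to vehicle-treated cultures.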

[4] = NCI Yeast Anticancer Drug Screen. Data for the mec2-1 strain (AID 157); conditions: S. cerevisiae mec2-1 strain, stronger effect = higher value
Procedure, shortened: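 Vehicle-treated cultures served as reference for growth inhibition of compound-exposed mec2-1 yeast.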

[5] = NCI Yeast Anticancer Drug Screen. Data for the sgs1 mgt1 strain (AID 161);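 also: 0% = growth of cultures given vehicle only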; conditions: S. cerevisiae sgs1 mgt1 strain, stronger effect = higher value
Procedure, shortened: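 Read-out: growth inhibition vs vehicle controls. Cells: mutant yeast strain deficient in DNA damage repair.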

[6] = NCI Yeast Anticancer Drug Screen. Data for the CLN2oe strain (AID 163);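 also: 0% = growth of vehicle-only control cultures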; conditions: S. cerevisiae CLN2oe strain, stronger effect = higher value
Procedure, shortened: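 Inhibition relative to vehicle-treated yeast is reported. Cells: strain with genetic alteration in cell-cycle control, grown with compound.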

[7] = NCI Yeast Anticancer Drug Screen. Data for the cln2 rad14 strain (AID 165);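 also: 0% = growth equal to vehicle treated cultures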; conditions: S. cerevisiae cln2 rad14 strain, stronger effect = higher value
Procedure, shortened: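 Each compound was tested on cln2 rad14 yeast. Inhibition of growth was calculated against vehicle-exposed controls.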

[8] = NCI Yeast Anticancer Drug Screen. Data for the bub3 strain (AID 167); conditions: S. cerevisiae bub3 mutant strain, stronger effect = higher value
Procedure, shortened: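 Whole-cell yeast assay. The mutant strain was incubated with compounds, and growth inhibition was determined by comparison with vehicle-treated cells.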

[9] = NCI Yeast Anticancer Drug Screen. Data for the wt2 strain (AID 169);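 also: 0% = growth of vehicle-treated yeast cultures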; conditions: S. cerevisiae wt2 strain growth inhibition, stronger effect = higher value
Procedure, shortened: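 Inhibition of yeast growth was determined after compound treatment, normalised to controls receiving only vehicle.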

[10] = NCI Yeast Anticancer Drug Screen. Data for the mlh1 strain (AID 171);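 also: 0% = growth of vehicle-treated control cultures of the same strain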; conditions: S. cerevisiae mlh1 strain growth inhibition, stronger effect = higher value
Procedure, shortened: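 Vehicle-normalised growth inhibition of a repair- or checkpoint-altered yeast strain following compound treatment.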

[11] = NCI Yeast Anticancer Drug Screen. Data for the sgs1 strain (AID 173);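 also: 0% = growth of vehicle-only control cultures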; conditions: S. cerevisiae sgs1 mutant, stronger effect = higher value
Procedure, shortened: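 Screen format: yeast with repair or checkpoint alterations, compound exposure, growth read relative to vehicle.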

[12] = NCI Yeast Anticancer Drug Screen. Data for the mlh1 rad18 strain (AID 175); conditions: S. cerevisiae mlh1 rad18 strain growth inhibition, stronger effect = higher value
Procedure, shortened: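 Vehicle-treated cultures served as the reference for growth inhibition in a yeast strain carrying DNA damage repair alterations exposed to each compound.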

[13] = NCI Yeast Anticancer Drug Screen. Data for the rad18 strain (AID 177); conditions: S. cerevisiae rad18 mutant growth inhibition, stronger effect = higher value
Procedure, shortened: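 Test articles were incubated with altered yeast defective in DNA damage repair. Results are given as inhibition of growth versus vehicle.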

[14] = NCI Yeast Anticancer Drug Screen. Data for the rad52 strain (AID 147);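 also: 0% = growth of vehicle-treated control cultures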; conditions: S. cerevisiae rad52 mutant growth inhibition, stronger effect = higher value
Procedure, shortened: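 Vehicle-treated cultures served as the reference for growth inhibition of compound-exposed yeast bearing a DNA repair mutation.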

[15] = NCI Yeast Anticancer Drug Screen. Data for the rad14 strain (AID 159);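 also: 0% = growth of vehicle-treated control cultures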; conditions: S. cerevisiae rad14 strain growth inhibition, stronger effect = higher value
Procedure, shortened: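 Here, inhibition of yeast growth was measured after compound exposure, using a strain with a genetic defect in DNA damage repair and vehicle-treated cultures as the reference.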

[16] = at 5.0 µM (retest, dose inferred, filed as 0.5)
[17] = at 50.0 µM (retest, dose inferred, filed as 5.0)

Measured: growth inhibition

CCOC(=O)CNC(=O)c1[nH]cnc1/N=N/N(C)C
inactive: [1]; at 1.2 µM 8% | [1]; at 3.7 µM 9% | [1]; at 11.0 µM 12% | [1]; at 33.0 µM 12% | [2]; at 1.2 µM -23% | [2]; at 3.7 µM -21% | [2]; at 11.0 µM -21% | [2]; at 33.0 µM -30% | [2]; at 100.0 µM -13% | [3]; at 1.2 µM -5% | [3]; at 3.7 µM 4% | [3]; [16] -10% | [3]; at 11.0 µM 2% | [3]; at 33.0 µM 5% | [3]; [17] 7% | [4]; at 1.2 µM -8% | [4]; at 3.7 µM -10% | [4]; [16] -7% | [4]; at 11.0 µM -8% | [4]; at 33.0 µM -6% | [4]; [17] -17% | [5]; [16] -12% | [5]; [17] -7% | [6]; at 1.2 µM 26% | [6]; at 3.7 µM 23% | [6]; at 11.0 µM 17% | [6]; at 33.0 µM 44% | [7]; [16] -1% | [7]; [17] 35% | [8]; at 1.2 µM 22% | [8]; at 3.7 µM 31% | [8]; [16] 3% | [8]; at 11.0 µM 29% | [8]; at 33.0 µM 62% | [9]; at 1.2 µM -2% | [9]; at 3.7 µM 1% | [9]; at 11.0 µM 0% | [9]; at 33.0 µM 1% | [10]; at 1.2 µM 13% | [10]; at 3.7 µM 5% | [10]; at 11.0 µM 4% | [10]; at 33.0 µM 2% | [11]; at 1.2 µM 10% | [11]; at 3.7 µM 1% | [11]; at 11.0 µM -2% | [11]; at 33.0 µM 9% | [12]; [16] -30% | [12]; [17] 59% | [13]; at 1.2 µM 0% | [13]; at 3.7 µM -11% | [13]; at 11.0 µM -13% | [13]; at 33.0 µM -3%
active: [1]; at 100.0 µM 98% | [3]; at 50.0 µM 89.6% | [3]; at 100.0 µM 97% | [4]; at 50.0 µM 90.3% | [4]; at 100.0 µM 98% | [5]; at 50.0 µM 89.5% | [6]; at 100.0 µM 98% | [7]; at 50.0 µM 90.5% | [8]; [17] 96% | [8]; at 50.0 µM 91.4% | [8]; at 100.0 µM 98% | [9]; at 100.0 µM 97% | [10]; at 100.0 µM 98% | [11]; at 100.0 µM 98% | [12]; at 50.0 µM 71.5% | [13]; at 100.0 µM 98%

Clc1nc(C(Cl)Cl)nc2sc3c(c12)CCCC3
inactive: [14]; at 1.2 µM 10% | [14]; at 3.7 µM 11% | [14]; at 11.0 µM 14% | [14]; at 33.0 µM 26% | [14]; at 100.0 µM 54% | [2]; at 1.2 µM 1% | [2]; at 3.7 µM 0% | [2]; at 11.0 µM 1% | [2]; at 33.0 µM 0% | [2]; at 100.0 µM -2% | [3]; at 1.2 µM 6% | [3]; at 3.7 µM -1% | [3]; [16] 28% | [3]; at 11.0 µM 1% | [3]; at 33.0 µM 31% | [3]; at 100.0 µM 53% | [4]; at 1.2 µM 11% | [4]; at 3.7 µM 9% | [4]; [16] 5% | [4]; at 11.0 µM 15% | [4]; at 33.0 µM 39% | [4]; at 100.0 µM 66% | [15]; at 1.2 µM 6% | [15]; at 3.7 µM 2% | [15]; at 11.0 µM 9% | [15]; at 33.0 µM 33% | [15]; at 100.0 µM 69% | [5]; [16] 5% | [5]; [17] 26% | [7]; [16] 32% | [8]; at 1.2 µM 5% | [8]; at 3.7 µM 3% | [8]; [16] 0% | [8]; at 11.0 µM 8% | [8]; at 33.0 µM 27% | [8]; at 100.0 µM 43% | [9]; at 1.2 µM 3% | [9]; at 3.7 µM 3% | [9]; at 11.0 µM 6% | [9]; at 33.0 µM 36% | [10]; at 1.2 µM 4% | [10]; at 3.7 µM 4% | [10]; at 11.0 µM 7% | [10]; at 33.0 µM 29% | [10]; at 100.0 µM 51% | [11]; at 1.2 µM 7% | [11]; at 3.7 µM 7% | [11]; at 11.0 µM 10% | [11]; at 33.0 µM 51% | [12]; [16] -1% | [13]; at 1.2 µM 12% | [13]; at 3.7 µM 13% | [13]; at 11.0 µM 21% | [13]; at 33.0 µM 35% | [13]; at 100.0 µM 58%
active: [3]; [17] 88% | [3]; at 50.0 µM 98.2% | [4]; [17] 80% | [4]; at 50.0 µM 89.3% | [5]; at 50.0 µM 97.7% | [7]; [17] 81% | [7]; at 50.0 µM 78.2% | [8]; [17] 96% | [8]; at 50.0 µM 92.1% | [9]; at 100.0 µM 73% | [11]; at 100.0 µM 78% | [12]; [17] 74% | [12]; at 50.0 µM 96.3%

CCc1nc(N)nc(N)c1-c1ccc(NCCCCCCN)c([N+](=O)[O-])c1
active: [3]; at 50.0 µM 86% | [4]; at 50.0 µM 95.6% | [5]; at 50.0 µM 92.7% | [7]; [17] 83% | [7]; at 50.0 µM 96.2% | [8]; at 50.0 µM 93.5% | [12]; at 50.0 µM 97.2%
inactive: [1]; at 1.2 µM -1% | [1]; at 3.7 µM -1% | [1]; at 11.0 µM -1% | [1]; at 33.0 µM -3% | [1]; at 100.0 µM -4% | [2]; at 1.2 µM -6% | [2]; at 3.7 µM -3% | [2]; at 11.0 µM -3% | [2]; at 33.0 µM 1% | [2]; at 100.0 µM 17% | [3]; at 1.2 µM 0% | [3]; at 3.7 µM -2% | [3]; [16] -16% | [3]; at 11.0 µM 11% | [3]; at 33.0 µM 17% | [3]; [17] -4% | [3]; at 100.0 µM 42% | [4]; at 1.2 µM -1% | [4]; at 3.7 µM -4% | [4]; [16] 4% | [4]; at 11.0 µM -4% | [4]; at 33.0 µM -4% | [4]; [17] -10% | [4]; at 100.0 µM 11% | [15]; at 1.2 µM 4% | [15]; at 3.7 µM -4% | [15]; at 11.0 µM -3% | [15]; at 33.0 µM -13% | [15]; at 100.0 µM 0% | [5]; [16] -22% | [5]; [17] -16% | [6]; at 1.2 µM -3% | [6]; at 3.7 µM 1% | [6]; at 11.0 µM -5% | [6]; at 33.0 µM 0% | [6]; at 100.0 µM -5% | [7]; [16] -19% | [8]; at 1.2 µM -7% | [8]; at 3.7 µM -4% | [8]; [16] 11% | [8]; at 11.0 µM 9% | [8]; at 33.0 µM 17% | [8]; [17] -16% | [8]; at 100.0 µM -2% | [9]; at 1.2 µM -1% | [9]; at 3.7 µM 0% | [9]; at 11.0 µM -2% | [9]; at 33.0 µM -3% | [9]; at 100.0 µM -4% | [10]; at 1.2 µM -4% | [10]; at 3.7 µM -1% | [10]; at 11.0 µM 0% | [10]; at 33.0 µM -6% | [10]; at 100.0 µM -5% | [11]; at 1.2 µM -3% | [11]; at 3.7 µM -2% | [11]; at 11.0 µM -3% | [11]; at 33.0 µM -5% | [11]; at 100.0 µM -3% | [12]; [16] -27% | [12]; [17] -34% | [13]; at 1.2 µM -4% | [13]; at 3.7 µM -6% | [13]; at 11.0 µM -5% | [13]; at 33.0 µM -17% | [13]; at 100.0 µM -23%
